Measurements as given in PubChem BioAssay AID1159580 (chemical genetic matrix, 2015).
Several values for one entry are separate records, joined by “and”; a condition that tells them apart may be missing. Identical values can stand only once. The whole screen tested about 5,500 compounds, of which about 2,000 (36%) were called active. Not shown: some 18% with an inconclusive outcome. The list shows a part of the results. Unmarked numbers belong to inactive results. Cut-off read from the data, not from the text of the source: active = normalized growth mostly below about 0.91 (no sharp cut-off); inconclusive = no clear call, values can overlap the other calls; inactive = mostly above about 0.92.

Assay: chemical genetic growth profiling, strain panel (AID 1159580);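 note: tested at 20 µM; growth read once vehicle control cultures reached saturation at 30 °C; 1 = growth at the plate median or of vehicle wells; lower values mean less growth of the strain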
Conditions: S. cerevisiae deletion strains, growth OD

## CCOP(=S)(OCC)Oc1ccc2c(C)c(Cl)c(=O)oc2c1
Locus YAL013W, strain DEP1, stronger effect = lower value
  normalized growth: 0.987
Locus YAL021C, strain ccr4, stronger effect = lower value
  normalized growth: 0.997
Locus YAL026C, strain drs2, stronger effect = lower value
  normalized growth: 0.96
Locus YAL030W, strain snc1, stronger effect = lower value
  normalized growth: 0.976
Locus YBL061C, strain skt5, stronger effect = lower value
  normalized growth: 0.96
Locus YBR009C, strain hhf1, stronger effect = lower value
  normalized growth: 0.982
Locus YBR021W, strain FUR4, stronger effect = lower value
  normalized growth: 0.97
Locus YBR023C, strain chs3, stronger effect = lower value
  normalized growth: 0.944
Locus YBR171W, strain sec66, stronger effect = lower value
  normalized growth: 0.939
Locus YBR229C, strain ROT2, stronger effect = lower value
  normalized growth: 0.955
Locus YBR231C, strain swc5, stronger effect = lower value
  normalized growth: 0.979
Locus YBR279W, strain paf1, stronger effect = lower value
  normalized growth: 0.971
Locus YCL011C, strain gbp2, stronger effect = lower value
  normalized growth: 0.906 (active)
Locus YCL016C, strain dcc1, stronger effect = lower value
  normalized growth: 0.984
Locus YCL029C, strain bik1, stronger effect = lower value
  normalized growth: 0.984
Locus YCL061C, strain MRC1, stronger effect = lower value
  normalized growth: 0.96
Locus YCL069W, strain vba3, stronger effect = lower value
  normalized growth: 0.957
Locus YCR088W, strain abp1, stronger effect = lower value
  normalized growth: 0.964
Locus YDL005C, strain med2, stronger effect = lower value
  normalized growth: 0.959
Locus YDL035C, strain GPR1, stronger effect = lower value
  normalized growth: 0.978
Locus YDL040C, strain nat1, stronger effect = lower value
  normalized growth: 0.964
Locus YDL074C, strain BRE1, stronger effect = lower value
  normalized growth: 0.907
Locus YDL101C, strain DUN1, stronger effect = lower value
  normalized growth: 0.975
Locus YDL134C, strain PPH21, stronger effect = lower value
  normalized growth: 0.981
Locus YDL185W, strain tfp1, stronger effect = lower value
  normalized growth: 0.957
Locus YDL192W, strain arf1, stronger effect = lower value
  normalized growth: 0.975
Locus YDR001C, strain nth1, stronger effect = lower value
  normalized growth: 0.977
Locus YDR069C, strain doa4, stronger effect = lower value
  normalized growth: 0.938
Locus YDR101C, strain arx1, stronger effect = lower value
  normalized growth: 0.983
Locus YDR137W, strain rgp1, stronger effect = lower value
  normalized growth: 0.939
Locus YDR150W, strain NUM1, stronger effect = lower value
  normalized growth: 0.982
Locus YDR159W, strain sac3, stronger effect = lower value
  normalized growth: 0.901
Locus YDR162C, strain NBP2, stronger effect = lower value
  normalized growth: 0.92
Locus YDR195W, strain ref2
  normalized growth: 1.03
Locus YDR297W, strain sur2, stronger effect = lower value
  normalized growth: 0.988
Locus YDR318W, strain mcm21, stronger effect = lower value
  normalized growth: 0.976
Locus YDR334W, strain swr1, stronger effect = lower value
  normalized growth: 0.961
Locus YDR335W, strain msn5, stronger effect = lower value
  normalized growth: 0.975
Locus YDR388W, stronger effect = lower value
  normalized growth: 0.98
Locus YDR392W, strain spt3, stronger effect = lower value
  normalized growth: 0.836
Locus YDR502C, strain sam2, stronger effect = lower value
  normalized growth: 0.984
Locus YEL003W, strain gim4, stronger effect = lower value
  normalized growth: 0.953
Locus YEL037C, strain rad23, stronger effect = lower value
  normalized growth: 0.962
Locus YEL061C, strain CIN8 (second series), stronger effect = lower value
  normalized growth: 0.962
Locus YEL061C, strain CIN8, stronger effect = lower value
  normalized growth: 0.979
Locus YER015W, strain faa2, stronger effect = lower value
  normalized growth: 0.966
Locus YER016W, strain bim1, stronger effect = lower value
  normalized growth: 0.97
Locus YER110C, stronger effect = lower value
  normalized growth: 0.977
Locus YER111C, strain swi4, stronger effect = lower value
  normalized growth: 0.975
Locus YER155C, strain BEM2 (second series), stronger effect = lower value
  normalized growth: 0.959
Locus YER155C, strain BEM2, stronger effect = lower value
  normalized growth: 0.998
Locus YER167W, strain BCK2, stronger effect = lower value
  normalized growth: 0.99
Locus YFR010W, strain ubp6, stronger effect = lower value
  normalized growth: 0.942
Locus YGL078C, strain dbp3, stronger effect = lower value
  normalized growth: 0.984
Locus YGL086W, strain mad1, stronger effect = lower value
  normalized growth: 0.989
Locus YGL167C, strain pmr1, stronger effect = lower value
  normalized growth: 0.956
Locus YGL173C, strain kem1, stronger effect = lower value
  normalized growth: 0.956
Locus YGL227W, strain vid30, stronger effect = lower value
  normalized growth: 0.961
Locus YGL240W, strain doc1, stronger effect = lower value
  normalized growth: 0.933
Locus YGL248W, strain PDE1, stronger effect = lower value
  normalized growth: 0.957
Locus YGL253W, strain hxk2, stronger effect = lower value
  normalized growth: 0.903 (active)
Locus YGR078C, strain PAC10, stronger effect = lower value
  normalized growth: 0.973
Locus YGR135W, strain pre9, stronger effect = lower value
  normalized growth: 0.97
Locus YGR229C, strain SMI1, stronger effect = lower value
  normalized growth: 0.947
Locus YGR252W, strain gcn5, stronger effect = lower value
  normalized growth: 0.937
Locus YHR013C, strain ard1, stronger effect = lower value
  normalized growth: 0.968
Locus YHR027C, strain rpn1, stronger effect = lower value
  normalized growth: 1
Locus YHR030C, strain SLT2, stronger effect = lower value
  normalized growth: 0.986 and 1.02
Locus YHR079C, strain IRE1 (second series), stronger effect = lower value
  normalized growth: 0.988
Locus YHR079C, strain IRE1, stronger effect = lower value
  normalized growth: 1
Locus YHR094C, strain hxt1, stronger effect = lower value
  normalized growth: 0.985
Locus YHR129C, strain ARP1, stronger effect = lower value
  normalized growth: 0.983
Locus YHR142W, strain chs7, stronger effect = lower value
  normalized growth: 0.912
Locus YHR200W, strain rpn10, stronger effect = lower value
  normalized growth: 0.984
Locus YIL066C, strain RNR3, stronger effect = lower value
  normalized growth: 0.961
Locus YIL073C, strain SPO22, stronger effect = lower value
  normalized growth: 0.988
Locus YIL125W, strain kgd1, stronger effect = lower value
  normalized growth: 0.981
Locus YIR030C, strain dcg1, stronger effect = lower value
  normalized growth: 0.989
Locus YJL092W, strain hpr5, stronger effect = lower value
  normalized growth: 0.944
Locus YJL095W, strain BCK1 (second series), stronger effect = lower value
  normalized growth: 0.96
Locus YJL095W, strain BCK1, stronger effect = lower value
  normalized growth: 0.958 and 1.02
Locus YJL115W, strain asf1, stronger effect = lower value
  normalized growth: 0.962
Locus YJL129C, strain trk1, stronger effect = lower value
  normalized growth: 0.942
Locus YJL134W, strain LCB3, stronger effect = lower value
  normalized growth: 0.971
Locus YJL154C, strain vps35, stronger effect = lower value
  normalized growth: 0.985
Locus YJL164C, strain tpk1, stronger effect = lower value
  normalized growth: 0.974
Locus YJL166W, strain qcr8, stronger effect = lower value
  normalized growth: 0.935
Locus YJL168C, strain set2, stronger effect = lower value
  normalized growth: 0.986
Locus YJL187C, strain SWE1 (second series), stronger effect = lower value
  normalized growth: 0.981
Locus YJL187C, strain SWE1, stronger effect = lower value
  normalized growth: 0.964
Locus YJR043C, strain POL32, stronger effect = lower value
  normalized growth: 0.996
Locus YJR066W, strain TOR1, stronger effect = lower value
  normalized growth: 0.967
